# PubChem BioAssay
# The source made the active and inactive calls.
# Experiments:
# [1] = anti-His antibody binders, primary screen, artefact control for SMM control protein annotation, biochemical, small-molecule microarray, 635 nm fluorescence (AID 1128); details: anti-His Alexa647 antibody binding, higher = more signal;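 also: score merges feature fluorescence with signal-to-noise for each printed compound spot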
# [2] = tested on: Human papillomavirus type 1a E7 protein (residues 1-88); test: HPV1a E7 small-molecule binders, primary screen, biochemical, small-molecule microarray, residues 1-88, 635 nm (AID 1129); details: small-molecule microarray binding, fluorescence 635 nm; higher = more signal
# [3] = target: Focal adhesion kinase 1 (Homo sapiens) (UniProt Q05397); test: small-molecule microarray binders of FAK, primary screen, biochemical, 635/667 nm fluorescence, BSA, DTT (AID 1130); details: PTK2 binding, 635 nm fluorescence, higher = more signal;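 also: composite of spot emission at 667 nm and signal to noise over triplicate slides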
# [4] = tested on: Fibrinogen (Alexa647-labelled); test: fibrinogen binders on compound microarrays, profiling panel, artefact control for SMM control-protein annotation, biochemical, small-molecule microarray, 635/667 nm fluorescence (AID 1131); details: fibrinogen-A647 binding fluorescence, higher = more signal;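 also: z-score merges 667 nm fluorescence with per-spot signal-to-noise over triplicate slides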
# [5] = target: Follistatin (Homo sapiens) (UniProt P19883); test: follistatin binders on small-molecule microarrays, primary screen, biochemical, small-molecule microarray, 635/667 nm fluorescence (AID 1132); details: FST binding, 635 nm fluorescence, higher = more signal
# [6] = target: Fibroblast growth factor 2 (Homo sapiens) (UniProt P09038); test: FGF2 binders on small-molecule microarrays, primary screen, biochemical, small-molecule microarray, 635/667 nm fluorescence (AID 1133); details: small-molecule microarray binding, FGF2, fluorescence 635/667; higher = more signal
# [7] = mitochondrial membrane potential change in A549 cells, profiling panel, cell-based, JC-1 fluorescence, basal, 24 h, 100 nL (AID 1138); details: higher = more signal;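 also: A549 lung adenocarcinoma cells under basal conditions with no added stimulus; test concentration not given here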
# Lefty1 = Lefty1 binders on small-molecule microarrays, primary screen, biochemical, small-molecule microarray, 635/667 nm fluorescence (AID 1139); details: small-molecule microarray binding, fluorescence 635/667; higher = more signal
# [8] = tested on: wheat germ agglutinin (Triticum aestivum), Alexa647-labelled; test: wheat germ agglutinin binders on compound microarrays, profiling panel, artefact control for SMM control-protein annotation, biochemical, small-molecule microarray, 635/667 nm fluorescence (AID 1140); details: WGA-A647 binding, 635 nm fluorescence, higher = more signal;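 also: score merges 667 nm feature emission with signal to noise over triplicate slides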
# [9] = target: Luciferin 4-monooxygenase (Photinus pyralis) (UniProt P08659); test: firefly luciferase enzyme inhibitors, primary screen, biochemical, luminescence, purified enzyme, 2006 set (AID 1141); details: SteadyGlo luminescence, 30 min, higher = more signal, called active from +8 up or from −8 down;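 also: cell-free assay with purified firefly luciferase at 100 ng per well in PBS; test concentration not given here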
# Sequence of Luciferin 4-monooxygenase (Photinus pyralis) (P08659 whole entry, looked up): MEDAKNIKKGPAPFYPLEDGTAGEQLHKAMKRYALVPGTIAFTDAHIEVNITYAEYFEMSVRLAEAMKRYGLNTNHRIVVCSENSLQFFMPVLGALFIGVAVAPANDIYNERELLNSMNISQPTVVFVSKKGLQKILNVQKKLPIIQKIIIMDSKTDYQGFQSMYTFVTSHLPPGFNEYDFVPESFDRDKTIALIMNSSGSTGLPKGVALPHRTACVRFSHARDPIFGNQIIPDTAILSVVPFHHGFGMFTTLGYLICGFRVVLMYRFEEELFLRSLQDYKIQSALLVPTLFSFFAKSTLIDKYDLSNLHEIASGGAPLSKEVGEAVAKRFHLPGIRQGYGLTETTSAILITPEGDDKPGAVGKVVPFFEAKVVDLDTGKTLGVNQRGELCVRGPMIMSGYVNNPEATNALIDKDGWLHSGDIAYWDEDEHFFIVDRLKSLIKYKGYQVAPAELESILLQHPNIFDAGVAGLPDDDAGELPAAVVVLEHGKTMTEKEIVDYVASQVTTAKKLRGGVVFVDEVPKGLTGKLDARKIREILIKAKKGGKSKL
# Sequence of Fibroblast growth factor 2 (Homo sapiens) (P09038 whole entry, looked up): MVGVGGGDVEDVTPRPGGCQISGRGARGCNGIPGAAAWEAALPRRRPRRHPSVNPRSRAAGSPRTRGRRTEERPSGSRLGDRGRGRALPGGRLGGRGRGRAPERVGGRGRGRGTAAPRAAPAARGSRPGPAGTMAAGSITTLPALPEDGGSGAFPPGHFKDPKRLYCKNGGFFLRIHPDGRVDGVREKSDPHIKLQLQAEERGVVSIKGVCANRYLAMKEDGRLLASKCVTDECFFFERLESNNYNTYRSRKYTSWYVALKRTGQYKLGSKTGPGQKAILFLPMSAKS
# Sequence of Focal adhesion kinase 1 (Homo sapiens) (Q05397 whole entry, looked up): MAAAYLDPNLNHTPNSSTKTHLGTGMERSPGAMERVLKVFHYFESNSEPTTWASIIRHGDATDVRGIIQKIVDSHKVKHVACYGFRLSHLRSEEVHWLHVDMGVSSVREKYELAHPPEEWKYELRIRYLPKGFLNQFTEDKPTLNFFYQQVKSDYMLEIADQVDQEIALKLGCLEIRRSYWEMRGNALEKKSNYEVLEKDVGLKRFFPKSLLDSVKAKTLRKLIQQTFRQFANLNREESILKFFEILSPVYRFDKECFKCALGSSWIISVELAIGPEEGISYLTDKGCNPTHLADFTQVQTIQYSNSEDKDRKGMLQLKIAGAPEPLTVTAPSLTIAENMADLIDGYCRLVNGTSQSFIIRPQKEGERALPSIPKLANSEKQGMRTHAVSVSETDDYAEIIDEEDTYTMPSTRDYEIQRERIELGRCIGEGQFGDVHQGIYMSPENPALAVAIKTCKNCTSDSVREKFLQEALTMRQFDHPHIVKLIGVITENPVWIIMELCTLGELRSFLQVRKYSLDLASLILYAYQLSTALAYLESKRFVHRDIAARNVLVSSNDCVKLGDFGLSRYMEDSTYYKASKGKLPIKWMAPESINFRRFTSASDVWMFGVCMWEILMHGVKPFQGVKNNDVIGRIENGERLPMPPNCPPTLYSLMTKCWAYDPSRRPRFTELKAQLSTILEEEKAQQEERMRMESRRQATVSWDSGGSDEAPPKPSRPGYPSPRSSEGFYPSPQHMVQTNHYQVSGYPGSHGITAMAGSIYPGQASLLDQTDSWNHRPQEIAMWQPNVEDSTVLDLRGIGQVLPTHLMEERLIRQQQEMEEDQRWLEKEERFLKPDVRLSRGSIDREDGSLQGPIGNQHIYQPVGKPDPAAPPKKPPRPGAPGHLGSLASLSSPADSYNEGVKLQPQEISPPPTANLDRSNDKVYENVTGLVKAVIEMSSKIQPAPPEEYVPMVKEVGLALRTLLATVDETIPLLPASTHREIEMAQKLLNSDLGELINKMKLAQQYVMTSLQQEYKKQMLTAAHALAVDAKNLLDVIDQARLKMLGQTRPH
# Sequence of Follistatin (Homo sapiens) (P19883 whole entry, looked up): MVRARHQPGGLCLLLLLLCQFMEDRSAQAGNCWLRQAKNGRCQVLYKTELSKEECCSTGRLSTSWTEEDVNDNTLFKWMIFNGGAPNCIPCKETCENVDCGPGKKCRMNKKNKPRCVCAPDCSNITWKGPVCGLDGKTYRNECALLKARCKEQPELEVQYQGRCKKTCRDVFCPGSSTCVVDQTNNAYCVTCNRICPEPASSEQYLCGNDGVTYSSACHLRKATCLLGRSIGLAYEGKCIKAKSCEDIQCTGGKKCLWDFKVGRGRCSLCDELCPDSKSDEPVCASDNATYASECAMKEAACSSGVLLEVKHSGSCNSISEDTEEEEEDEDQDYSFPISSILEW
Structure (SMILES),composite z-score [1],composite z-score [2],composite z-score [3],composite z-score [4],composite z-score [5],composite z-score [6],z-score [7],composite z-score (Lefty1),composite z-score [8],z-score [9]
COC(=O)C(CC#Cc1ccc2c(c1)[C@]1(C(=O)N2)[C@H](C(=O)N2CCCCCCC2)[C@H]2C(=O)O[C@H](c3ccccc3)[C@H](c3ccccc3)N2[C@@H]1c1ccc(O)cc1)C(=O)OC,-0.231,-1.54,-0.222,-2.05,-0.408,-1.1,-1.03,-0.227,-1.42,-0.269 (inactive)
COCCOC(=O)N1C(=O)[C@@]2(c3cc(C#CCNC(N)=O)ccc31)[C@H](c1ccccc1OCCO)N1[C@H](c3ccccc3)[C@H](c3ccccc3)OC(=O)[C@H]1[C@@H]2C(=O)NC[C@H](O)c1ccccc1,1.06,1.2,0.499,0.943,1.28,0.472,-1.31,0.688,0.832,0.311 (inactive)
CCOC(=O)C1=C[C@@H](c2ccccc2)N(S(=O)(=O)c2ccc(C)cc2)[C@H]1c1ccc(F)cc1,0.986,1.14,1.23,0.995,1.06,0.47,0.994,0.207,1.08,1.54 (inactive)
O=C1C2C=CC(C(O)c3ccccc3)N(n3cnnc3)C2C(=O)N1Cc1ccccc1 (stereo not given),0.0968,0.561,0.321,0.249,0.438,-0.0128,0.348,-0.497,-0.164,-1.55 (inactive)
Cc1ccc(S[C@]2(C(=O)NC(C)C)CC(=O)N(Cc3cc(C(F)(F)F)cc(C(F)(F)F)c3)[C@@H]2c2ccc(CO)cc2I)cc1,2.87,-0.335,0.481,-0.306,0.623,0.384,0.598,-0.919,0.445,0.819 (inactive)
CCN1C(C)=C(C(=O)OC)[C@@H](c2ccccc2)N2C(=O)[C@@]3(C(=O)OC)O[C@@]12[C@@H]1C(=O)CCC[C@@H]13,-0.116,-0.356,-0.315,-1.47,1.29,1.01,0.862,1.48,-1.05,-2.3 (inactive)
CO[C@@H]1COC(=O)[C@H](C)NC(=O)CC=C[C@@H](C)[C@H](NS(=O)(=O)c2ccc(C)cc2)COC(=O)CC=C[C@@H]1C,0.373,0.0643,-0.181,-0.412,-0.268,0.0544,1.43,-0.0101,-0.872,-1.11 (inactive)
CC(C)N1CC=CC23O[C@@H]4/C=C\CCCOC(=O)C4[C@H]2C(=O)N(CCO)[C@@H]3C1=O (stereo not given in full),-0.548,-0.328,0.339,-0.508,-0.544,-0.635,1.77,0.225,-0.505,-1.68 (inactive)
Cc1ccc(N2C(=O)c3ccccc3[C@](C)(C(=O)NCC(C)C)[C@@H]2c2ccc(CO)cc2)nc1,-1.02,-1.2,-1.04,-1.43,-0.125,-0.671,-0.393,-0.589,0.0574,0.525 (inactive)
